The text below walks through data of PubChem BioAssay (NCATS).

Inconclusive results are not listed. A call without a number means that no potency is given here. Calls of active or inactive are those of the source. Calls come from the whole dose curve; as a rule, active = well fitted inhibition curve with a large enough effect; inconclusive = small, poorly fitted or top-dose-only effect; inactive = flat fitted curve, though single readings scatter.

Calcium and integrin-binding protein 1 (Homo sapiens), sequence (Q99828 whole entry, looked up): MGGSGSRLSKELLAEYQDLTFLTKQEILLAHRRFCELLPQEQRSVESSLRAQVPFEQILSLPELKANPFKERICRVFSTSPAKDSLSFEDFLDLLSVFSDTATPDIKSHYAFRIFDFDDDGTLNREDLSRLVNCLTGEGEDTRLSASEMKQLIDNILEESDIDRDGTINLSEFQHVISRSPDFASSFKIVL

In the test the target is Calcium and integrin-binding protein 1 (Homo sapiens) (UniProt Q99828). Kind of test: Primary qHTS for Identification of Calcium Integrin Binding Protein 1 (CIB1) Competitor (AID 1508620). Note: top concentration of the series differs between compounds. Particulars: CIB1-GST / FITC-alphaIIb peptide fluorescence polarization; series mostly up to 114 µM. In outline:
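Fluorescence polarization competition: GST-tagged CIB1 (1 uM final) preincubated with compound 15 min at room temperature, then FITC-labelled alphaIIb peptide (100 nM final) added. After 15 min at room temperature, polarization read at Ex 480/Em 540.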
Turning to `COC(=O)[C@@]1(c2ccc(C)cc2)C[C@H]1CN1CCC(O)(c2ccccc2)CC1`, the Potency result is “inactive”. Consider `CC1CCC2C(C(=O)O)=COC(O[C@@H]3O[C@H](CO)[C@@H](O)[C@H](O)[C@H]3O)C12` (stereo not given in full), for which the Potency entry is “inactive”. Still for that read-out and setting: then `C=C1C(=O)O[C@@H]2C[C@H](C)[C@@]3(O)C=C(C(C)=O)[C@]4(CC3C[C@H]12)C(=O)O[C@H]1C[C@@H](C)C(CCC(C)=O)=CC[C@H]14` (stereo not given in full), with “inactive”. Still for that read-out and setting: then `CCc1cccc(CC)c1NC(=O)c1nn(C)c2c1CCc1cnc(Nc3ccc(C(=O)NC4CCN(C)CC4)cc3OC(F)(F)F)nc1-2`, with “inactive”; and `CC(C)C(CO)Nc1nc(Nc2cc(N)cc(Cl)c2)c2ncn(C(C)C)c2n1` (stereo not given), with “inactive”. The same measure, in the same setting: then `COC(=O)C1=CO[C@@H](O)C2C(CO)=CCC12` (stereo not given in full), with “inactive”. For `COC1CC(O[C@H]2CC[C@@]3(C)C(CCC4C3[C@H](OC(C)=O)[C@@H](OC(=O)/C=C/c3ccccc3)[C@]3(C)C(C(C)=O)CC[C@]43O)C2)OC(C)C1OC1CC(OC)C(OC2CC(OC)C(OC3OC(C)C(OC4OC(CO)C(O)C(O)C4O)C(OC)C3O)C(C)O2)C(C)O1` (stereo not given in full), the activity change, negative = inhibition was 3.75% [at 12.4 µM] (inactive). `CC1(C)CCC2(C(=O)OC3OCC(O)C(O)C3O)CCC3(C)C(=CCC4C5(C)CC(O)C(OC6OC(COC7OCC(O)C(O)C7O)C(O)C(O)C6O)C(C)(C)C5CCC43C)C2C1` (stereo not given): the Potency result was “inactive”. Consider `CC(=O)NC1C(OC(C)(C)C2CCC3(C)C=C(C4CCC5C4(C)CC(O)C4OC(C(C)(C)O)CCC45C)CCC3O2)OC(CO)C(O)C1O` (stereo not given), for which the Potency entry is “inactive”. Still for that read-out and setting: then `CC1=CC(=O)[C@]2(O[C@@H]3O[C@@H](C)[C@H](O)[C@@H](O)[C@H]3OC(=O)/C=C/c3ccccc3)C=CO[C@@H](O[C@@H]3O[C@H](CO)[C@@H](O)[C@H](O)[C@H]3O)[C@H]12`, with “inactive”; and `C=C1C(=O)OC2C1C(O)CC1(C)C(O)CCC(C=O)C21` (stereo not given), with “inactive”. The same measure, in the same setting: then `Cc1nc(C)c(-c2ccc(C3CCC(CC(=O)O)CC3)cc2)nc1C(N)=O` (stereo not given), with “inactive”. The same measure, in the same setting: in the case of `CC1(C)CC[C@]2(CO[C@@H]3O[C@H](CO)[C@@H](O)[C@H](O)[C@H]3O)[C@@H](O)C[C@]3(C)C(=CCC4[C@@]5(C)CC[C@H](O[C@@H]6O[C@H](CO[C@@H]7O[C@H](CO[C@@H]8OC[C@@H](O)[C@H](O)[C@H]8O)[C@@H](O)[C@H](O)[C@H]7O)[C@@H](O)[C@H](O)[C@H]6O)C(C)(C)C5CC[C@]43C)[C@@H]2C1` (stereo not given in full) it was “inactive”; in that of `Cc1cc(N(C)C)ccc1-c1nc2ccc(-c3nc4ccc(N5CCN(C)CC5)cc4[nH]3)cc2[nH]1`, “inactive”; in that of `O=C(Nc1ccc(S(=O)(=O)Nc2nccs2)cc1)C(c1ccccc1)c1ccccc1`, “inactive”.

Turning to `C=C[C@H]1[C@H](O[C@@H]2O[C@H](CO)[C@@H](O)[C@H](O)[C@H]2O)OC=C(C(=O)OC)[C@H]1C[C@@H]1c2cc(O)c(O)cc2CCN1C(C)=O`, the Potency entry is “inactive”. Same read-out and setting: then `CC1(O)CC(O)C2(O)C=COC(O[C@@H]3O[C@H](CO)[C@@H](O)[C@H](O)[C@H]3O)C12` (stereo not given in full), with “inactive”. For `O=C1NC(=O)C(c2cn(-c3ccccc3)nc2-c2ccc(F)cc2)N1` (stereo not given), the Potency result was “inactive”. Take `CC(C)(C)c1cc(Br)cc([C@H](CC(=O)O)NC(=O)CNC(=O)c2cc(O)cc(NC3=NCC(O)CN3)c2)c1` (stereo not given in full): the Potency result was “inactive”. Consider `C/C=C/C=C/C(=O)N1CC[C@]23c4ccccc4N[C@H]4N(C)c5cccc6c5[C@@]42CCN([C@H]6C2OC2(C)C)[C@H]13` (stereo not given in full), for which the Potency entry was “inactive”. The same measure, in the same setting: in the case of `CC[C@@H](O)C[C@@H]1C(C)=C[C@@H]2CCCC[C@@H]2[C@@]1(C)C(=O)O` it was “inactive”; in that of `COc1cc(C)c(C(=O)O[C@H]2[C@@H](OC(C)=O)[C@H](n3ccc(=O)[nH]c3=O)O[C@@H]2CO)c(OC)c1`, “inactive”; in that of `CC1=C2C[C@H]3O[C@@]3(C)CCC3O[C@@]3(C)C[C@@]2(O)OC1=O` (stereo not given in full), “inactive”. Same read-out and setting: then `CC(C)(O)C1CCC(C)(C2CCC3(C)C4CCC5C(C)(C(=O)OC6OC(CO)C(O)C(O)C6O)C(O)CC(O)C56CC46CCC23C)O1` (stereo not given), with “inactive”; and `C=C(C(=O)O)[C@@H]1CC[C@@]2(C)CC[C@H](O)[C@@]2(C(C)=O)C1`, with “inactive”; and `COc1cc(C2c3cc4c(c(O)c3CC(CO)C2C(=O)O)OCO4)cc(OC)c1O` (stereo not given), with “inactive”. On the same count and under the same terms, in the case of `COc1ccc([C@@H]2OC[C@H]3[C@@H]2CO[C@@H]3c2ccc(OC3OC(CO)C(O)C(O)C3O)c(OC)c2)cc1OC` (stereo not given in full) it was “inactive”. For `COc1cc(/C=C/C(=O)OC[C@H]2O[C@@](CO)(O[C@H]3O[C@H](CO)[C@@H](O)[C@H](O)[C@H]3O)[C@@H](OC(=O)/C=C/c3ccc(O)c(OC)c3)[C@@H]2O)ccc1O`, the Potency entry is “inactive”. For `C=C[C@H]1[C@H](O[C@@H]2O[C@H](CO)[C@@H](O)[C@H](O)[C@H]2O)OC=C(C(=O)OC)[C@H]1CCOC(=O)c1cc(O)c(O)c(O)c1`, the Potency result was “inactive”.

As to `CCn1c(=O)c(-c2ccn[nH]2)cc2c(C)nc(N)nc21`, the Potency entry was “inactive”.

Consider `CC(C)=CC/C=C(\C)[C@H]1CC[C@]2(C)[C@@H]1[C@H](O)C[C@@H]1[C@@]3(C)CC[C@H](O)C(C)(C)[C@@H]3[C@@H](O[C@@H]3O[C@H](CO)[C@@H](O)[C@H](O)[C@H]3O)C[C@]12C`, for which the Potency result is “inactive”. With `CC(=O)O[C@@H]1[C@@H](OC(=O)/C=C/c2ccccc2)[C@@H](OC(C)=O)[C@H](O[C@H]2[C@@H]3C=CO[C@@H](O[C@@H]4O[C@H](CO)[C@@H](O)[C@H](O)[C@H]4O)[C@@H]3[C@@]3(CO)O[C@@H]23)O[C@H]1C`, the Potency entry is “inactive”. As for `COc1cc(O)cc(C)c1C(=O)O[C@@H]1[C@H](O)[C@@H](CO)O[C@H]1n1ccc(=O)[nH]c1=O`, the Potency result is “inactive”.

Regarding `NC(=O)Nc1cc(-c2cccc(F)c2)sc1C(=O)NC1CCCNC1` (stereo not given), the Potency result is “inactive”.

For the molecule `C=C[C@H]1C(O[C@@H]2O[C@H](CO)[C@@H](O)[C@H](O)[C@H]2O)OC=C2C(=O)N3CCc4c([nH]c5ccccc45)[C@H]3C[C@H]21` (stereo not given in full), the Potency entry is “inactive”. Consider `Cc1oc2ccccc2c1CNC(=O)NCc1cccs1`, for which the Potency result is “inactive”. On to `O=C1NC(=O)C(c2cn3c4c(cccc24)CCC3)C1c1c[nH]c2ccccc12` (stereo not given), for which the Potency entry was “inactive”. On the same count and under the same terms, then `C=C1CCC2C(C)(C)CCC[C@]2(C)[C@H]1C/C=C(\CO)C(=O)C(=O)O` (stereo not given in full), with “inactive”; and `CC(C)c1cccc2c(-c3ccccc3)cc(-c3ccc(-c4ccc(C(=O)O)cc4)[nH]3)nc12`, with “inactive”. Still for that read-out and setting: in the case of `CC1CC(O)C2(OC1=O)OC1C(O)C3C4CCC5CC(OC6OC(CO)C(O)C(O)C6OC6OC(C)C(O)C(O)C6O)CCC5(C)C4CCC3(C)C1C2C` (stereo not given) it was “inactive”.
